# SKKanGAS inh: inhibitors of SKKanGAS S. pyogenes growth in kanamycin (SK-promoter or general growth effect); BacTiter-Glo, 6 h; inhibition, % at 7.5 µM; 300,000 tested, 1.3% active;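 active = mean replicate score, as percent of positive control median, at least 50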;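 note: strain carries kanamycin resistance gene driven by streptokinase promoter and grows in 40 µg/ml kanamycin; loss of luminescence reflects streptokinase promoter inhibition or plain growth inhibition; 0% = median of DMSO wells and 100% = positive control at its reference dose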
# CSC inhib: blocks cancer stem cells; cancer stem cell-like cells viability, luminescence; inhibition, % at 7.5 µM; 300,000 tested, 1.1% active; AID 2717; in the data active = inhibition above about 75%; tested in HMLE shEcad cells
# Beta cell apopt: blocks beta cell apoptosis | INS-1E cytokine-induced death, ATP luminescence, 48 h; percent of positive-control rescue, neutral wells zero | protection from apoptosis, % (concentration not given with the values) | 300,000 tested, 0.8% active | AID 435005;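 active = Every replicate reaches about 75%, or at least half do and their mean reaches it too, limit read from the data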;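 note: 0% = cytokine-treated negative control wells and 100% = positive control rescue; higher means more ATP so stronger rescue from cytokine killing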
# PP5 primary: inhibitors of human protein phosphatase 5 (PP5); inhibition, % at 6.7 µM; 320,000 tested, 0.18% active; purified PP5c, OMFP substrate fluorescence;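 active = inhibition above the campaign's mean inhibition across all tested compounds plus 3 SD, cut at about 9.5% in these data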;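 note: 0% = DMSO only and 100% = 100 µM cantharidin control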
# PP1 inh: PP1-alpha (human) inhibition in PP5 counter-screen; purified PP1alpha, OMFP fluorescence; AID 2235; 320,000 tested, 0.9% active; P62136; inhibition, % at 6.7 µM;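 active = inhibition above the mean inhibition of all tested compounds plus 3 SD, computed separately for each screening campaign, cut at about 15% in these data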
# Target sequence (P62136 whole entry, looked up): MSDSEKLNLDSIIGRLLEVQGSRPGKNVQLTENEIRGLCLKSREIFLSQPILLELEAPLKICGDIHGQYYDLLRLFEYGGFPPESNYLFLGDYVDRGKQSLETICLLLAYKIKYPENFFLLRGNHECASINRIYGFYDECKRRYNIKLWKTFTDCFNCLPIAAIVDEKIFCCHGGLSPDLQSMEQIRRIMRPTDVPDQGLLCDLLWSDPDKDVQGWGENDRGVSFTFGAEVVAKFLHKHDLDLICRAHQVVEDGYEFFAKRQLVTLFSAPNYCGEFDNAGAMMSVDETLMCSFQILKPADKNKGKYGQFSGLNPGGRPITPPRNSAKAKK
# * marks the source's active call; other numbers are inactive results; . = no result given. Compounds with a hit are over-represented: about 3.1% of the library has one in this group of screens.
SMILES,SKKanGAS inh,CSC inhib,Beta cell apopt,PP5 primary,PP1 inh
O=C(COc1ccccc1)Nc1nnc(-c2ccco2)o1,11.9,26.3,0.3,-0.9,-0.7
CC(C)c1ccc(CNNC(=O)c2ccccc2)cc1,-6.2,-14.0,4.3,2.8,-0.6
c1ccc(-c2sc3ccccc3c2-c2ccc(OCCN3CCCC3)cc2)cc1,.,106.7*,6.0,.,.
O=S(=O)(N/N=C/c1ccc2c(c1)OCO2)c1ccc(Br)cc1,-3.3,6.7,-4.5,-0.3,0.1
Clc1ccc2nc(-c3ccncc3)cc(-c3ccccc3)c2c1,-0.5,-0.5,-4.2,-0.3,-3.6
CCOc1ccc(S(=O)(=O)N2CCN=C2c2ccccc2)cc1,18.8,117.4*,4.7,0.7,-1.3
Cn1c2ccccc2c(=O)c2c(=O)n(C3CCCCC3)c(-c3cccs3)nc21,60.4*,50.1,42.3,2.3,8.5
COc1ccc(SC[C@H](C)CN2CC[C@H](NC(=O)OCc3ccccc3)CCC2=O)cc1,.,19.8,-5.2,.,.
O=C(NC1CCC(=O)N(CCSc2ccccc2)CC1)OCc1ccccc1 (stereo not given),-0.7,13.4,3.3,-0.9,-2.1
O=C1Nc2cc(C(=O)N3CCN(c4ccccn4)CC3)ccc2S/C1=C\c1ccccc1,53.3*,6.1,-3.1,-0.7,4.0
COc1cc(N=c2c([N+](=O)[O-])nn(-c3ccc4c(c3)OCCO4)n2O)cc(OC)c1,73.3*,-6.9,6.0,1.7,2.2
O=C(Nc1cccc(C(F)(F)F)c1)c1cc[n+]([O-])cc1,0.6,4.2,3.5,-1.6,-2.8
COc1cc(OC)c(OC)cc1/C=C1\CC(C)C/C(=C\c2cc(OC)c(OC)cc2OC)C1=O (stereo not given),55.6*,12.5,13.5,1.2,1.2
O=C(OCCOc1cccc(Cl)c1)c1cc(S(=O)(=O)N2CCOCC2)ccc1F,-3.6,-7.0,-8.0,3.5,-2.6
COc1cc2c(cc1NC(=O)CN(C)Cc1cccc(OC)c1OC)oc1ccccc12,-0.1,98.9*,-8.3,2.0,2.1
Cc1cc(C(=O)N2CCCC(C(=O)c3cccc(C(F)(F)F)c3)C2)nc(C)n1 (stereo not given),-6.6,2.4,-2.9,1.2,-2.3
COc1cc2c(C(=O)N3CCN(c4ccccc4C)CC3)c(C)oc2cc1Br,51.3*,20.1,-1.3,1.2,-5.1
COc1cc2c(c(OC)c1OC)-c1ccc(N(C)CC(OC)OC)c(=O)cc1[C@@H](NC(C)=O)CC2,2.4,75.1*,29.6,3.0,-1.4
CCCC(=O)NC(=S)c1c(C)n(C)n(-c2ccccc2)c1=O,-6.3,.,.,-0.1,-1.0
c1cncc(CNc2ncnc3ccc(-c4ccc5c(c4)OCCO5)cc23)c1,.,.,-0.3,.,.
CCOc1cnn(-c2cc(Oc3ccc(C)cc3)ncn2)c(=O)c1Cl,-1.5,-6.4,-5.4,-1.4,-2.4
C(=C\c1ccccc1)/CSc1nnc(-c2ccccc2)n1Cc1ccco1,0.6,65.7,16.6,1.7,4.3
Cc1ccccc1Oc1cc(-n2ncc(Cl)c(Cl)c2=O)ncn1,.,107.8*,98.9*,0.0,12.5
Oc1ccccc1N=Cc1c(O)ccc2oc3c(c12)CCCC3,84.9*,17.0,-2.3,0.1,-1.1
COc1ccc(Cc2nnc(N/N=C/c3ccc(O)cc3O)[nH]c2=O)cc1OC,-2.3,90.7*,35.7,3.3,2.1
SMILES,SKKanGAS inh,CSC inhib,Beta cell apopt,PP5 primary,PP1 inh
COCCCN1C(=O)C(O)=C(C(=O)c2ccc(C)o2)C1c1cccc(Br)c1 (stereo not given),-1.2,-4.3,1.9,2.3,18.2*
C=CCC[C@@H](Cc1ccc(F)cc1)C(=O)OC[C@@H](Cc1c[nH]c2ccccc12)NC(=O)[C@H](CC=C)CC(=O)N(CCO)Cc1ccccc1,.,.,-5.0,.,.
N#Cc1ccc(Nc2nc(-c3ccc(O)cc3O)cs2)cc1C(F)(F)F,.,84.7*,8.1,4.9,5.6
Cc1ccc2[nH]c(-c3cccc(F)c3)cc(=O)c2c1,6.2,58.4,10.7,-3.1,11.1
CCOC(=O)c1ccccc1NC(=S)N1CCN(C2CCCCC2)CC1,2.8,-12.3,-5.5,9.3,-3.9
O=C1c2ccccc2OC2(C=Cc3ccccc3O2)N1Cc1ccccc1 (stereo not given),40.3,.,14.0,1.0,2.1
